Screening data (PubChem BioAssay)
Only some compounds are listed: those with a hit (about 14% of all), similar ones and a draw of the others.
Lassa entry inh – blocks Lassa virus binding to or entry into cells; Lassa virus pseudotype entry inhibition, cell reporter; Potency, µM (highest dose often 37.9 µM), usual class: inhibitors; 1.2% of 300,000 active; AID 540256; calls by dose curve; tested in HEK293 cells; also: nearly all actives have a fitted effect of over 50% in size
Pf growth 96h – P. falciparum growth inhibition at 96 hour, primary screen for plastid delayed-death inhibitors | AID 504834 | Potency, µM (titrated, usually from 28.7 µM), most hits filed as inhibitors | 6.9% of 320,000 active | P. falciparum luciferase reporter growth, 96 h
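P. falciparum expressing integrated firefly luciferase grown in erythrocytes (2% hematocrit, 0.05% parasitemia final) with compounds for 96 hours at 37 C, 5% CO2. Growth inhibition read as loss of luminescence after adding luciferase detection reagent.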
Marburg entry inh – inhibitors of Marburg virus binding or cell entry; Potency, µM (doses to about 37.8 µM), hits mostly inhibitors; 1.8% of 300,000 active; Marburg virus pseudotyped entry inhibition, cell reporter; calls by dose curve; tested in HEK293 cells
Pf growth 48h – inhibits P. falciparum growth in the first generation, 48 h; P. falciparum luciferase growth in erythrocytes, 48 h; Potency, µM (top dose mostly 28.7 µM), usual class: inhibitors; 5.9% of 310,000 active; AID 504832
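Growth was read as firefly luciferase luminescence after a 48 h, 37 C, 5% CO2 exposure of compounds to reporter-bearing P. falciparum cultures (0.1% parasitemia, 2% hematocrit final) in Albumax-supplemented RPMI 1640.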
HCMV inh – inhibitors of human cytomegalovirus; 4.5% of 410,000 active; activity change, negative = inhibition, % at 57.5 µM; AID 1259415; HFF cells, HCMV-luciferase reporter, 72 h; hits give low values; in the data active = activity change below about -60%; inconclusive = no clear call, values can overlap the other calls; inactive = above about -39%
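Screen run at 2 compound doses on HFFs infected with reporter HCMV, MOI 1 PFU/cell. Luciferase activity from cell lysates at 72 h post infection gave inhibition relative to buffer-only and Salinomycin wells.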
HCV inh – inhibitors of hepatitis C virus infection. Huh7.5.1 HCVcc-Cre infection, luciferase reporter, 44 h. Potency, µM (titrated, usually from 41.8 µM), usual class: inhibitors. 3.4% of 340,000 active
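Reporter virus HCVcc-Cre (~0.5 moi) infects cells exposed to compound; seeding density 1,000 cells/well with 4 h settling beforehand. Luminescence, 15 sec read, taken 44 h post-infection following a 15 min RT substrate incubation.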
A number is an active result; 0 = inactive; ? = inconclusive; - = no result given. Unless noted, calls follow the shape of the dose curve; as a rule, active = well fitted inhibition curve with a large enough effect; inconclusive = small, poorly fitted or top-dose-only effect, or another doubt; inactive = no such curve, though single readings can be large or run the other way.

SMILES	Lassa entry inh	Pf growth 96h	Marburg entry inh	Pf growth 48h	HCMV inh	HCV inh
CCOC(=O)N1CCC(NCc2c(C(=O)N(C)Cc3ccccc3)nc3ccccn23)CC1	0	?	0	?	0	0
Cc1ccc2nc(NC(=O)c3nc(SCc4ccccc4C)ncc3Cl)sc2c1	0	-	0	-	0	-
CCCCNC(=O)C1c2ccccc2OCC(=O)N1CCc1ccccc1 (centres undefined)	-	-	-	-	0	-
CC(C)(C)n1nc(-c2ccc(F)cc2)c2c(N)ncnc21	0	15µM	0	12µM	?	0
O=C(C[C@@H](c1ccco1)S(=O)(=O)c1ccccc1)c1ccc(F)cc1	-	-	0	-	-	-
Cc1ccc(-c2nnc(Nc3ccc(Cl)c(Cl)c3)c3ccccc23)cc1S(=O)(=O)N(C)C	?	-	-	-	0	-
COc1ccc(-c2cc(NC=O)c3ncc(-c4cccc(C(=O)NCCN(C)C)c4)n3c2)c(OC)c1	-	-	-	-	0	-
Cn1nnnc1Sc1ncnc2scc(-c3ccccc3C(F)(F)F)c12	-	7.38µM	-	13.1µM	-82.5	-
CC(=O)Nc1ccc(-c2csc(N3CCC(C(N)=O)CC3)n2)cc1	-	0	-	?	-	-
CC(C)NC(=O)C1(C)CCN1Cc1cccc(C#N)c1 (centres undefined)	-	-	-	-	0	-
COC(=O)c1c(-c2cc(OC)cc(OC)c2)sc2ccc(OC)cc12	-	-	-	-	0	13µM
CCOc1ccc(S(=O)(=O)NCCC(=O)NCc2ccc(OC)c(OC)c2)cc1	-	0	-	0	0	0
CNC(=S)N(CCc1c(C)[nH]c2ccc(C)cc12)Cc1cccs1	-	?	-	?	0	10µM
CCCNC(=O)c1csc(Nc2cccc3ccccc23)n1	-	6.6µM	-	9.3µM	0	0
COc1ccc(C(C[N+](=O)[O-])c2c(-c3ccccc3)cc3ccccn23)c(OC)c1 (centres undefined)	0	-	0	10.4µM	-71.3	0
CCc1nn2c(=O)cc(COC(=O)c3ccc(NC(=O)C4CCCCC4)cc3)nc2s1	0	-	-	-	0	-
COc1ncnc2c1ncn2CCCNCc1ccccc1	-	-	-	-	0	-
COc1ccc(NCc2nc3ccccc3n2CCOc2ccccc2C)cc1	0	-	?	-	0	-
CC1CCN(c2oc(-c3ccco3)nc2S(=O)(=O)c2ccccc2)CC1	?	4.7µM	0	0	0	0
COc1ccccc1NC(=S)NCCc1ccc(OC)c(OC)c1	0	4.7µM	?	2.6µM	?	0
CC(=O)Nc1c(C)nn(-c2ccccc2)c1N1CCC(C(=O)Nc2ccc(F)cc2Cl)CC1	0	-	-	-	0	-
O=C1CSC(=NC2CCCCC2)N1	0	?	0	0	0	?
CCc1cccc(C)c1NC(=O)COC(=O)c1cc([N+](=O)[O-])ccc1N1CCOCC1	0	0	?	?	0	10µM
COc1ccc(S(=O)(=O)N2CCCC2CNC(=O)C(=O)NCCc2ccccc2)cc1 (centres undefined)	0	?	?	?	0	?
C=CCn1c(=S)[nH]c2cc(C(=O)Nc3ccc(F)cc3)ccc2c1=O	?	?	?	0	0	?
SMILES	Lassa entry inh	Pf growth 96h	Marburg entry inh	Pf growth 48h	HCMV inh	HCV inh
O=C(Nn1cnnc1)C1Cc2ccccc2CN1S(=O)(=O)c1ccc(F)cc1 (centres undefined)	0	8.3µM	0	0	0	0
NC(N)=N/N=C(\N=Nc1ccccc1)c1cccc2cccnc12	0	-	0	-	0	0
CCOC(=O)N1CCN(C(=O)COc2cccc3c2CCN(CC)C3=O)CC1	0	?	0	0	0	0
Cc1ccc(C)c(Nc2c([N+](=O)[O-])cc(C(=O)N3CC(=O)Nc4ccccc43)cc2[N+](=O)[O-])c1	?	13µM	?	?	?	?
COc1cc2nc(CN3CCN(S(=O)(=O)c4c(F)cccc4F)CC3)[nH]c(=O)c2cc1OC	-	?	-	10.4µM	?	0
O=C(CCC1CCN(Cc2ccc(Cl)cc2)CC1)NC1CC1	0	1.04µM	0	0	0	0
Cc1ccc(-n2c(SCn3nnc4ccccc4c3=O)nnc2-c2cccnc2)c(C)c1	0	?	0	10µM	0	0
Cc1cc(C(F)(F)F)cc(NNC(=O)NC(=O)c2c(F)cccc2Cl)n1	?	0	7.1µM	?	?	0
CCOc1ccccc1CNC(=O)Cn1c(=O)oc2ccccc21	-	0	-	-	0	0
CCOc1ccccc1NC(=O)N1CCN(Cc2nc3ccc(C)cc3o2)CC1	0	-	-	-	0	-
